# Source: PubChem BioAssay AID651813 (National Center for Advancing Translational Sciences (NCATS), 2012)
# The campaign covered roughly 2,100 compounds. About 1,100 (52%) were called active. About 27% were inconclusive and are not listed. The set was probably picked from earlier hits. The list shows a part of the results. Unmarked numbers belong to inactive results. Calls come from the whole dose curve; as a rule, active = well fitted inhibition curve with a large enough effect; inconclusive = small, poorly fitted or top-dose-only effect; inactive = no such curve, though single readings can be large or run the other way.
# Biological target: DNA dC->dU-editing enzyme APOBEC-3G (Homo sapiens) (UniProt Q9HC16)
# Sequence (Q9HC16 whole entry, looked up): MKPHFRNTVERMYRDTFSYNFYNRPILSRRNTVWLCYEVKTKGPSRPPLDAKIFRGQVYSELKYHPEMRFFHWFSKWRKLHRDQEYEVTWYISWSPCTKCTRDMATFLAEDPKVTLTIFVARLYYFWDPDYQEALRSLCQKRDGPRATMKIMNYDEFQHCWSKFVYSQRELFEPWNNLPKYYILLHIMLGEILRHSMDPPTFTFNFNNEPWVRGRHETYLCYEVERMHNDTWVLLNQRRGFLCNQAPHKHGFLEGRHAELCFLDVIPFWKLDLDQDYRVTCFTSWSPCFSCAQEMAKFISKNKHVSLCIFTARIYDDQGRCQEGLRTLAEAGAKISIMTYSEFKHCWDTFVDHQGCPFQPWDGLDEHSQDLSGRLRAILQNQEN
# Assay: qHTS for inhibitors of Vif-A3G interactions: Cherry picks counterscreen;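 note: hits raise yellow fluorescence by blocking Vif-driven A3G-eYFP degradation; nearly all actives have a fitted effect of over 70% in size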;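 for max response: max response given as percent of control signal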
# Settings: HeLa A3G-eYFP + Vif (tagged APOBEC3G with the HIV-1 protein that degrades it), eYFP fluorescence, 24 h
# From the text: The recent discovery and characterization of host restriction factors, which provide a potent defense to invading retroviruses, has provided new targets for antiviral drug development. APOBEC3G (A3G) and APOBEC3F (A3F) are potent cytidine deaminases that block HIV-1 replication; HIV-1 expresses the Vif protein, which counteracts A3G and A3F by binding to them and inducing their proteasomal degradation. The Vif-A3G and Vif-A3F interactions provide two potential targets for development of small molecules which can interfere with the ability of Vif to degrade A3G or A3F. […] To identify inhibitors that can interfere with Vif mediated degradation of A3G and A3F, we have developed Hela cell lines that stably express A3G or A3F tagged with eYFP at the C-terminal end (A3G-eYFP or A3F-eYFP, respectively) and Vif. In the absence of an inhibitor, Vif induces degradation of A3G-eYFP and A3F-eYFP, and the cells are not fluorescent. In the presence of an inhibitor, it is expected that Vif will be unable to degrade A3G-eYFP and/or A3F-eYFP, resulting in an increase in yellow fluorescence. In this counterscreen assay, Vif A3G was screened against the cherry picks ordered from the MLSMR. NIH Chemical Genomics Center [NCGC] NIH Molecular Libraries Probe Centers Network [MLPCN] MLPCN Grant: MH093245 Assay Submitter (PI): Vinay Pathak, National Cancer Institute
# A3G-Vif cells were harvested from T225 flask and resuspended in phenol free OPTI-MEM medium with 5% FBS. Then 5 uL of 140,000 cells/mL resuspended cells was dispensed into each well of low base Aurora COC 1,536-well plates (black walled, clear bottom) using a Multidrop Combi dispenser. After overnight culture at 37 deg C with 5% CO2, a total of 23 nL of compounds at 5 selected concentrations from the NPC or positive control (2 mM stock of MG132) in DMSO was transferred to each well of the assay plate using a pintool (Kalypsys, San Diego, CA), and the plates were further incubated at 37 deg C with 5% CO2 for 24 hours. After that, the plates were measured on Acumen Explorer (TTP Lab Tech). The fluorescence was detected by 488 nm/Ex and […].
# Potency is the fitted concentration of half-maximal effect.
Structure (SMILES),Potency,max response
Cc1cc(N)cc(C)c1-c1c(Br)cc(N)cc1Br,8.86 µM (active),–
Cc1ccc(S(=O)(=O)Nc2cc(-c3nn(C)c(=O)c4ccccc34)ccc2N2CCOCC2)cc1,15.8 µM (active),–
c1ccc(Nc2nc(-c3ccccn3)cs2)cc1,–,16.2%
CC(=O)c1cccc(NC(=O)/C=C/c2ccc([N+](=O)[O-])s2)c1,10.3 µM (active),–
Cc1cc2nc(SCCOC(=O)Nc3cccc(Cl)c3)nc(C)c2cc1C,–,0.137%
CCN(CC)c1ccc2cc(-c3nc4sc5c(c4c(=O)[nH]3)CCC(C(C)(C)C)C5)c(=O)oc2c1 (centres undefined),–,48%
COc1ccc(S(=O)(=O)NN(C)c2nc(C(F)(F)F)nc3ccccc23)cc1,7.04 µM (active),–
CC(=O)Nc1sc(/C(C#N)=C/c2ccc(Cl)c(Cl)c2)nc1-c1ccc(C)cc1,0.731 µM (active),–
O=C(NN=Cc1c(O)ccc2ccccc12)c1ccc2c(c1)OCO2,–,1.53%
CCN(CC)c1ccc(/C=C2\SC(N)=NC2=O)cc1,7.9 µM (active),–
CCOc1cc(C(=O)NN=C2CCCC2)cc(OCC)c1OCC,–,-1.27%
COc1ccccc1Nc1nnc(SCC2CCCCO2)s1 (centres undefined),17.7 µM (active),–
COc1ccc(-c2nnc(SCC(=O)NCc3ccccc3)nc2-c2ccc(OC)c(OC)c2)cc1OC,2.59 µM (active),–
Cc1ccc(N=C2NC(=O)/C(=C/c3cn(C)c4ccccc34)S2)cc1C,17.7 µM (active),–
COc1ccc(OC)c2sc(NC(=O)CCS(=O)(=O)c3ccccc3)nc12,–,-5.13%
CNC(=O)C(Sc1nc(C)nc2c1oc1ccccc12)C(C)=O (centres undefined),–,-16.6%
CCOc1ccc(S(=O)(=O)Nc2cc3c(C(=O)OC)c(COC)oc3c3ccccc23)cc1,0.461 µM (active),–
CC(C)(C)c1ccc(Cn2c(=O)cnc3ccccc32)cc1,–,3.64%
COc1ccc(-c2cc(-c3nnc(COC(=O)c4ccncc4)o3)c3ccccc3n2)cc1OC,–,-0.16%
CS(=O)(=O)N1N=C(c2ccccc2)CC1c1ccc2c(c1)OCO2 (centres undefined),12.5 µM (active),–
CN(C)S(=O)(=O)c1ccc2c(c1)/C(=C/c1cc3c([nH]1)CCCC3)C(=O)N2,2.8 µM (active),–
N#Cc1c(-c2ccccc2F)cc(C2CC2)nc1SCC(=O)c1cccs1,14 µM (active),–
O=C(/C=C/c1ccncc1)c1cc(Cl)ccc1O,–,-22.8%
CN(C)c1ccc(/C=C(/C#N)C(=O)NCc2ccccc2)o1,1.84 µM (active),–

Structure (SMILES),Potency,max response
Clc1ccccc1/C=N/NC1=Nc2cccc3cccc1c23,9.2 µM (active),–
Cc1ccc(NC(=O)CSc2ccccc2NC(=O)c2cccc(Cl)c2)cc1Cl,–,5.07%
Cc1cc(N/N=C/c2ccc(O)cc2O)nc(-n2nc(C)cc2C)n1,–,2.12%
Cc1ccc2c(/C=C/c3c[nH]c4ccccc34)ccnc2c1C,5.8 µM (active),–
Cc1nnc(N2C(=O)c3cccc4c([N+](=O)[O-])ccc(c34)C2=O)s1,20.6 µM (active),–
O=C(CC1CC2CCC1C2)Nc1nc(-c2ccccn2)cs1 (centres undefined),–,10.6%
COc1cc(C2c3cc4c(cc3C(OC3OC5COC(c6cccs6)OC5C(O)C3O)C3COC(=O)C23)OCO4)cc(OC)c1O (centres undefined),–,-84.8%
CCn1c(O)c(/C=N/NC(=O)c2ccncc2)c(=O)n(CC)c1=S,–,-1.22%
COc1ccc(OC)c(S(=O)(=O)N/N=C\c2cn(CC(N)=O)c3ccccc23)c1,15.8 µM (active),–
CCOC(=O)Cc1csc(NC(=O)c2sc3nc4c(C)cc(C)cc4cc3c2N)n1,20.6 µM (active),–
O=C(/C=C/c1ccco1)N1CCc2ccccc21,–,-19.9%
CC(C)C1C(=O)N(Cc2cn(CCC3OCCCO3)nn2)CCS(=O)(=O)N1Cc1ccc(-c2cccc(CO)c2)cc1 (centres undefined),–,-8.99%
N#CC1=C2SCC(O)(c3ccccc3)N2C(=O)CC1c1ccccc1 (centres undefined),5.59 µM (active),–
COc1ccc2cc(-c3nc(Cl)c4c5c(sc4n3)CC(C)CC5)c(=O)oc2c1 (centres undefined),20.6 µM (active),–
CC(=O)N/N=C/c1cc(C(C)C)cc(/C=N/NC(C)=O)c1O,18.4 µM (active),–
O=C(c1cc(-c2ccncc2)nc2ccccc12)N1CCN(c2ccccn2)CC1,9.94 µM (active),–
CN(C)c1ccc(/C=C/c2ccnc3ccccc23)cc1,20.6 µM (active),–
Cc1nc(C)c(C(=O)OCC(=O)Nc2ccccc2SCC#N)s1,15.8 µM (active),–
Cc1cc(/C=C/c2ccnc3ccccc23)ccc1N,18.4 µM (active),–
Cc1c(CCCl)c(Cl)n2c(nc3ccccc32)c1C#N,9.94 µM (active),–
CC(C)(C)c1ccc(OCC(=O)Nc2ccc3c4c(cccc24)C(=O)NC3=O)cc1,–,43.9%
Cc1ccc(-c2cc(-c3ccco3)c3c(N)c(C(=O)NN)oc3n2)cc1,23.1 µM (active),–
Cc1ccc(S(=O)(=O)Nc2nc3ccccc3nc2Nc2cccc(S(=O)(=O)N3CCCC3)c2)cc1,23.1 µM (active),–
COc1ccc(NC(=O)c2oc3ccc(S(=O)(=O)N4CCOCC4)cc3c2C)cc1,–,9.65%

Structure (SMILES),Potency,max response
COc1cc(OC)c(OC)cc1/C=C1\CC(C)C/C(=C\c2cc(OC)c(OC)cc2OC)C1=O (centres undefined),20.6 µM (active),–
COc1ccc(NC(=O)/C(C#N)=C/C=C/c2ccco2)cc1,11.2 µM (active),–
Cc1ccc(N=Cc2c(O)n(-c3nccs3)c(=O)c3ccccc23)c(C)c1,–,-1.11%
Cc1cc(/C=C2\SC(=S)N(C)C2=O)c(C)n1-c1ccccc1O,18.4 µM (active),–
O=C1/C(=C\c2ccc(O)cc2)SC(=S)N1Cc1ccccc1,–,39.2%
Nc1[nH]c2cc([N+](=O)[O-])ccc2c1-c1ccccn1,4.61 µM (active),–
Cc1ccc2nc(NS(=O)(=O)c3ccc(Cl)cc3)c(Nc3ccc(C(=O)O)cc3)nc2c1,–,2.4%
CN(C)c1ccc(/C=C/c2ccnc3c(Cl)cccc23)cc1,11.6 µM (active),–
COc1ccccc1CCC(=O)Nc1ccc2c(c1)c(=O)n(C)n2-c1cccs1,3.53 µM (active),–
CN(C)CCCN(C(=O)/C=C/c1cccs1)c1nc2ccc(F)cc2s1,–,-22.2%
Clc1ccc2c(c1)C(C1=NCCN1)c1ccccc1CS2 (centres undefined),3.14 µM (active),–
O=C1NC(=Nc2ccccc2Cl)S/C1=C\c1cc([N+](=O)[O-])ccc1O,–,-33%
Cc1ccc2nc(/C(C#N)=C/c3ccc(-c4cccc(Cl)c4)o3)[nH]c2c1,8.2 µM (active),–
O=C(NC(=S)N1CCN(C2CCCCC2)CC1)c1ccccc1,–,-11.9%
COc1ccc(OCCCC(=O)N2CCN(S(=O)(=O)c3cccc(F)c3)CC2)cc1,–,2.87%
O=C(NC1CC1)c1cccc2c1C(=O)c1ccc(N3CCC(Cc4ccccc4)CC3)cc1S2(=O)=O,20.6 µM (active),–
CCN1CCN(c2c(/C=C3\SC(=S)N(Cc4ccco4)C3=O)c(C)c(C#N)c(=O)n2C)CC1,20.6 µM (active),–
CC(C)n1cc(/C=C2\NC(=O)N(c3cccc(Cl)c3)C2=O)c2ccccc21,14 µM (active),–
CCOc1cccc(-n2nnnc2-c2ccc(OC)cc2)c1,4.98 µM (active),–
CC(C)NC(=S)N/N=C/c1sc(N2CCCCC2)nc1-c1cccs1,20.6 µM (active),–
CCOc1cc(/C=C2\CN(C)C/C(=C\c3ccc(O)c(OCC)c3)C2=O)ccc1O,5.59 µM (active),–
C=CCSc1nc2ccccc2n1C(=O)/C=C/c1cc(OC)c(OC)c(OC)c1,8.86 µM (active),–
CCn1c(O)c(/C=N/N=C/c2ccc(OC)cc2)c2cc(C3=NNC(=O)CC3)ccc21,13 µM (active),–
COc1ccccc1N=C1NC(=O)/C(=C/c2ccc(N(C)C)cc2)S1,–,38.1%

Structure (SMILES),Potency,max response
CCOC(=S)SCC(=O)N1CCc2cc(OC)ccc2C1C1C(=O)CCCC1=O (centres undefined),14 µM (active),–
COc1ccc(-c2ccc3c(c2)S(=O)(=O)c2cccc(C(=O)NCc4cccc(OC(F)(F)F)c4)c2C3=O)cc1OC,3.26 µM (active),–
CCOC(=O)C(C)Oc1cccc2c(=O)n(CC(=O)NCc3ccco3)ccc12 (centres undefined),1.4 µM (active),–
Nc1c(C(=O)Nc2nc3ccccc3s2)sc2nc(-c3cccs3)ccc12,6.51 µM (active),–
COc1ccc2cc(C(=O)C3CCCN(Cc4ccccn4)C3)ccc2c1 (centres undefined),–,-1.88%
O=C(Cn1cnc2c(cnn2-c2ccc(F)cc2)c1=O)NCc1ccco1,17.7 µM (active),–
CCN(CC)c1ccc(/C=C/c2cccc[n+]2C)c(OC)c1,7.04 µM (active),–
CC(O)CN(CC(C)O)c1ccc2c(c1)Cc1cc([N+](=O)[O-])ccc1-2 (centres undefined),0.58 µM (active),–
C/C(CCc1ccc2c(c1)OCO2)=N\NC(=S)NC(C)C,–,4.06%
CCS(=O)(=O)N1CCc2cc(C(=O)N3CCN(c4cccc(C(F)(F)F)c4)CC3)ccc21,–,-3.11%
Cc1c(C(=O)N2CCOCC2)[nH]c2c1C(=O)CC(c1ccccc1Cl)C2 (centres undefined),8.86 µM (active),–
CN1C2CCC1/C(=C/c1cccn1C)C(=O)/C2=C\c1cccn1C,8.2 µM (active),–
CCN(CC)c1ccc(/C=c2/sc3nnc(-c4ccccc4C)n3c2=O)cc1,23.1 µM (active),–
COc1ccc(C(=O)c2sc3nc(-c4ccc(C)cc4)cc(C(F)(F)F)c3c2N)cc1,0.731 µM (active),–
CC(=O)Nc1sc2c(c1-c1nc3ccccc3s1)CCN(C(C)C)C2,18.4 µM (active),–
CS(=O)(=O)Nc1ccc(C2=NN(S(C)(=O)=O)C(c3ccc4c(c3)OCO4)C2)cc1 (centres undefined),14 µM (active),–
CN(C)S(=O)(=O)c1ccc(N2CCCC2)c(C(=O)N2CCN(S(=O)(=O)c3ccc(F)c(F)c3)CC2)c1,–,9.68%
O=C(COC(=O)c1ccc(NS(=O)(=O)c2cccs2)cc1)NCc1ccco1,15.8 µM (active),–
COc1cc(/C=C2/SC(=S)N(CC3CCCO3)C2=O)ccc1O (centres undefined),16.4 µM (active),–
O=C1C=C(Nc2ccc(Cl)cc2Cl)CC(c2ccco2)C1 (centres undefined),5.59 µM (active),–
Cc1ccc(N=C2NC(=O)CC(C(=O)Nc3ccc4c(c3)OCO4)S2)cc1 (centres undefined),–,-13.3%
Cc1ccc2nc(/C(C#N)=C/c3ccc(-c4ccc(F)cc4F)o3)[nH]c2c1,1.64 µM (active),–
